In the library only some 2.2% were active in any assay of this set; here they are far more common.
PolyA inh = polyadenylation inhibitors in yeast reporter cells, primary screen, luminescence, S. cerevisiae; S. cerevisiae SKY197-pL101 polyadenylation reporter, beta-gal luminescence; efflux-impaired pdr1/pdr3 knockout yeast; score 100 = 6 SD above DMSO; activity score, % at 12 µM; 300,000 tested, 0.02% active;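 active = lowest replicate activity score at least 50, where 100 means six control SD above control mean; inconclusive = lowest score under 50 but half or more replicates reach 50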;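 also: yeast exposed to compound for 9 h at 30 °C; higher score means more reporter readthrough which indicates perturbed polyadenylation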
NLRP3 yeast inh = NALP3 inflammasome inhibitors in reconstituted yeast, primary screen, luminescence, uHTS | Yeast reconstituted NLRP3/ASC/caspase-1, beta-gal luminescence, 24 h | inhibition, % at 10 µM | 330,000 tested, 0.39% active | AID 2825, 2010;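 active = inhibition of 50% or more; inactive = inhibition below 50%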;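 also: plate controls were induced DMSO wells for no effect and uninduced yeast grown without galactose for full effect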
EBNA-1 inhibitor = EBNA-1 DNA-binding inhibitors, primary screen, biochemical, fluorescence polarization | inhibition, % at 14.8 µM | 300,000 tested, 0.34% active; in the data active = inhibition above about 28%
dFosB act = activators of delta FosB homodimer, primary screen, biochemical, fluorescence polarization, TAMRA-CDK5 oligo, single point; Protein FosB (Mus musculus), P13346; 340,000 tested, 0.99% active; purified delta FosB; percent of positive-control signal above neutral wells; activation, % at 25 µM;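 active = mean activation above about 17%, with every replicate also reaching it, limit read from the data, passing the limit was not always enough; inconclusive = only one of the two conditions met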
Target sequence (P13346 whole entry, looked up): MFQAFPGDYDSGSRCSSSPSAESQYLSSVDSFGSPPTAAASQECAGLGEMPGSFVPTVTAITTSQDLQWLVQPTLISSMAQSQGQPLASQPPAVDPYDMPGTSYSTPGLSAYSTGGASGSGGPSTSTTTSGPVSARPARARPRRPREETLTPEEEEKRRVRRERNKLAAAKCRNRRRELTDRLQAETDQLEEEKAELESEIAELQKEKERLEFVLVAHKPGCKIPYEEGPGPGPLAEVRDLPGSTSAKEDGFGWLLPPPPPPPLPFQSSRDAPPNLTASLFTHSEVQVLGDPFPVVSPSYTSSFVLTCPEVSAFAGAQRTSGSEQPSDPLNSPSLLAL
ZTA counter = blocks Epstein-Barr virus ZTA, an EBNA-1 counter-screen; ZTA-DNA binding, fluorescence polarization; inhibition, % at 11 µM; P03206; 320,000 tested, 0.15% active; AID 2234; in the data active = inhibition above about 33%
Target sequence (P03206 whole entry, looked up): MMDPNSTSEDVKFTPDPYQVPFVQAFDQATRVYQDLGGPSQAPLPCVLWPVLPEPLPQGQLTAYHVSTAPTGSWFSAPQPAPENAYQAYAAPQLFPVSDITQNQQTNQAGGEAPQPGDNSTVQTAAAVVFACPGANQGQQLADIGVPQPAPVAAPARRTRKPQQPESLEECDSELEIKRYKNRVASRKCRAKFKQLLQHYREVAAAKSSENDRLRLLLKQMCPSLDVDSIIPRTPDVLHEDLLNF
NALP1 yeast inh = NALP1 inflammasome inhibitors in reconstituted yeast, colorimetric, S. cerevisiae, triplicate retest. S. cerevisiae NALP1/ASC/caspase-1 growth, X-gal OD620, 72 h. inhibition, % at 10 µM. 280,000 tested, 0.61% active; in the data active = inhibition mostly above about 24%, no sharp cut-off; inactive = mostly below about 32%
NALP3 confirm = NALP3 inhibitors retested in yeast, confirmation, luminescence, single concentration | shares compounds with NLRP3 yeast inh | yeast expressing human NALP3 | inhibition, % at 10 µM | 1,300 tested, 81% active; in the data active = inhibition above about 48%
Casp1-ASC yeast = CASP1-PYCARD signaling inhibition in yeast, confirmatory test, counterassay for NLRP3 inhibitor program, one-dose; shares compounds with NLRP3 yeast inh; yeast expressing Caspase-1-ASC, luminescence counter screen; inhibition, % at 10 µM; 1,000 tested, 66% active
NALP3 yeast rt = NALP3 inhibitors in yeast, repeat test, confirmation, luminescence, single concentration, retest. yeast expressing human NALP3, luminescence read-out. 1,000 tested, 53% active. shares compounds with NLRP3 yeast inh. inhibition, % at 10 µM. AID 488794, 2010
An asterisk follows results filed as active; ? = inconclusive; . = no result shown. Rule as the data show it, unless noted: active = inhibition above about 50%; inactive = the rest.

SMILES	PolyA inh	NLRP3 yeast inh	EBNA-1 inhibitor	dFosB act	ZTA counter	NALP1 yeast inh	NALP3 confirm	Casp1-ASC yeast	NALP3 yeast rt
Cc1cc(C)n(CCN(C)C(=O)C2CCC(=O)N(CCc3cccc(F)c3)C2)n1 (configuration not stated)	7.5	9.0	-19.8	1.8	2.7	25.6	.	.	.
COCCCNC(=O)c1c(N)n(-c2ccccc2)c2nc3ccccc3nc12	7.2	11.0	-3.4	.	-4.6	-13.3	.	.	.
Nc1ccc(Br)c2c1C(=O)c1ccccc1C2=O	-31.2	1.0	-9.3	.	-8.4	0.4	.	.	.
NC(=O)C1(Nc2ccc(-c3ccc(Br)cc3)cc2)CCCC1	.	.	.	-11.6	.	.	.	.	.
CC(C)NCCCOc1ccc(Cl)cc1Br	-0.4	26.6	-15.0	3.3	2.8	20.5	.	.	.
O=C(c1ccco1)N1CCN(Cc2cc(=O)c(OCc3ccccc3F)co2)CC1	6.6	2.8	-4.5	-7.2	1.2	.	.	.	.
COC(=O)c1cc(C(=O)c2cccc(Cl)c2Cl)cn1C	-20.0	60.8*	1.5	-5.6	-14.4	4.1	73.2*	63.2*	46.1
COc1ccc(C(C(=O)NCc2ccccc2)N(C(=O)c2snc(C(N)=O)c2N)c2ccccc2OC)cc1 (configuration not stated)	-10.4	8.7	-3.3	-9.8	-2.9	10.8	.	.	.
Cc1cc(Cl)c2oc(C(=O)N(C)Cc3ccon3)c(C)c2c1	4.3	50.1*	-7.6	-7.5	-10.0	41.5*	47.7*	41.4	46.5
COc1ccc(OC)c(NC(=O)CN2CCc3ccccc3C2)c1	-13.0	13.0	1.5	-8.9	-14.4	32.4	.	.	.
O=C(c1ccccc1)c1cccc(C(=O)c2ccccc2)c1	.	55.7*	.	-2.1	-4.4	.	58.3*	53.8*	50.9*
C/C=C/c1ccc(OCC(=O)NCc2ccccc2OC)c(OC)c1	-19.0	50.0*	-1.3	-6.6	-21.4	-4.0	25.1	.	.
C[C@H]1CC[C@H]2C(=O)N3[C@H](c4ccccc4Br)[C@@H](C)CC[C@H]3C(=O)N2[C@@H]1c1ccccc1Br	-5.7	1.4	2.6	.	8.9	34.7	.	.	.
CCCn1nnc(NC(=O)Cc2ccccc2)n1	2.4	13.9	0.8	-2.1	-3.3	14.3	.	.	.
COCCCn1c(-c2ccc(OC)cc2)nc2c1c(=O)[nH]c(=O)n2Cc1ccccc1	2.4	6.6	-5.1	3.2	-13.1	-0.8	.	.	.
O=C(COc1ccccc1)NCCSCc1ccccc1Cl	-10.2	23.9	-2.5	-2.5	8.5	5.4	.	.	.
On1onc2c3cc(-c4ccccc4)nc3ccc21	.	50.6*	1.1	7.6	8.3	-0.6	71.5*	.	.
CS(=O)(=O)c1sc(C#N)c2c1C(=O)CC(c1ccccc1)C2 (configuration not stated)	-76.9	51.0*	5.3	-11.6	5.7	-12.2	38.8	.	.
CC(C)(C)NC(=O)[C@]1(C)CCC[C@@]2(C)C3CC[C@@]4(C)C[C@]3(CCC21)CC4=O (some centres not stated)	.	52.2*	.	6.4	-7.1	.	42.4	44.4	42.1
Cc1ccc(CCS(=O)(=O)c2ccc(C(C)(C)C)cc2)cn1	-13.9	24.5	-4.6	3.3	6.5	15.0	.	.	.
N#Cc1nc(COc2cccc(Cl)c2)oc1N1CCCC1	6.5	51.2*	-2.9	0.9	-7.5	22.8	65.3*	54.9*	44.0
CC1CC(C)CN(C(=O)C(C)N2CCN(S(=O)(=O)c3ccc(Br)s3)CC2)C1 (configuration not stated)	.	18.0	.	-9.7	.	.	.	.	.
CCN(CC)S(=O)(=O)c1ccc2nc(SC)sc2c1	-9.5	75.3*	7.7	-10.7	-8.5	16.6	81.6*	73.3*	65.9*
Oc1ccc(C[C@H]2CNC(=S)N2CC2CCCN2C[C@H](Cc2ccc(O)cc2)N2C[C@H](Cc3ccc(O)cc3)N(CC3CCCCCC3)C2=S)cc1 (some centres not stated)	.	.	.	14.2	.	.	.	.	.
Clc1ccc(OCCn2cnc3ccccc32)c(Cl)c1	-44.6	71.0*	-3.9	-7.6	18.8	14.3	62.0*	77.3*	63.2*
SMILES	PolyA inh	NLRP3 yeast inh	EBNA-1 inhibitor	dFosB act	ZTA counter	NALP1 yeast inh	NALP3 confirm	Casp1-ASC yeast	NALP3 yeast rt
S=C1Cc2ccccc2N1	2.7	.	.	-15.3	.	.	.	.	.
Cc1c(C(=O)Nc2cccc(F)c2)cnn1-c1ccccc1	18.6	55.4*	-2.3	-3.5	-0.7	8.6	71.6*	71.2*	64.1*
COc1ccc(-n2nc(C(=O)NCC(=O)NCCc3ccc(OC)c(OC)c3)c3ccccc3c2=O)cc1Cl	-12.1	-3.5	-27.9	-2.6	3.7	16.2	.	.	.
Cc1ccc(CNC(=O)c2cc(-c3cc(C)cc(C)c3O)n[nH]2)cc1	8.6	4.5	-0.9	15.4	-8.9	0.2	.	.	.
O=C(NC1CCCCC1)c1c(O)nc2sccn2c1=O	?	57.8*	6.3	-2.8	1.6	.	74.5*	33.6	42.3
O=C(NCCCO)c1ccc2nc(-c3ccco3)c(-c3ccco3)nc2c1	.	.	.	-12.2	.	12.1	.	.	.
O=C(CSC(=S)N1CCCCC1)c1ccccc1	-11.9	60.2*	9.9	1.3	1.9	8.7	73.5*	69.7*	55.8*
OCCN1CCN(Cc2cc(Cl)c3cccnc3c2O)CC1	-60.7	25.6	-10.1	2.2	-3.3	6.8	.	.	.
Oc1c(I)cc(I)c2cccnc12	-6.7	65.2*	1.7	-0.1	-0.9	51.7	62.5*	26.4	23.9
O=C(CSc1ncn(-c2ccccc2)n1)Nc1ccc(Br)cn1	-25.9	75.3*	5.4	-15.0	-11.8	12.1	75.6*	69.3*	50.4*
Cc1[nH]c2ccccc2c1C(=O)/C=C/c1ccccc1Cl	-11.6	60.8*	10.7	0.5	7.1	7.2	21.6	.	.
Cc1ccccc1C(=O)Nc1scc(-c2ccc(Br)cc2)c1C(=O)O	38.6	68.2*	4.7	-12.9	4.8	.	76.7*	21.4	27.6
O=C(NCc1ccccn1)c1cc(Cl)ccc1OCc1ccccc1	-9.0	17.6	-0.6	-11.0	-10.7	14.9	.	.	.
Nc1ncc(Br)cc1S(=O)(=O)N1CCCCCC1	-39.8	52.7*	2.4	-1.6	4.7	37.1	59.0*	56.0*	38.0
CCN(CC)C(=O)C(=O)Nc1ccc(F)c(Cl)c1	-4.7	1.9	3.0	-9.1	22.3	3.7	.	.	.
O=C(COC(=O)c1cc(=O)[nH]c2ccccc12)Nc1ccccc1F	.	7.2	.	3.3	.	.	.	.	.
O=c1cc(-c2ccc(O)cc2)oc2ccc3ccccc3c12	.	60.9*	.	-51.8	6.2	.	80.8*	58.0*	54.1*
CCOc1ccc(NC(=O)c2ccc(Cl)c(NC(=O)c3ccco3)c2)cc1	12.6	13.3	-3.8	0.7	-6.7	7.4	.	.	.
CCOc1ccc(-n2cc(C(=O)NCCOC)c3cc(OC)c(OC)cc3c2=O)cc1	7.2	8.5	2.5	-9.3	2.2	12.4	.	.	.

Screening results (PubChem BioAssay)
